Assay [1] concerns the target Lysosomal acid glucosylceramidase (Homo sapiens) (UniProt P04062). The experiment in a line: Glucocerebrosidase-p2 (AID 348; in the data active = potency below about 10 µM; note: potency is the fitted concentration of half-maximal effect). Conditions: purified GBA, blue fluorogenic substrate, 40 min. An outline of the steps: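 Compounds titrated from 0.6 nM upwards against 0.2 nM enzyme in pH 5.9 citric acid/KH2PO4, taurocholate, tween-20; blue fluorogenic substrate 80 uM, 40 min room temperature, stopped and read Ex 365/Em 440 for AC50.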

A short description of assay [2]: AP1 Signaling Pathway (AID 357).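 Note: ME-180 reporter cells stimulated with EGF at its EC50 level; % is set by controls: 0 for no effect and ±100 for the full control effect.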 As to conditions: ME-180 AP-1-bla reporter, EGF-induced, beta-lactamase ratio, 5 h; at 7.69 µM (top of the series) unless noted. An outline of the steps: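 In this screen, ME-180 cells in Opti-MEM with 0.5% dialyzed FBS received EC50 EGF and compound titrations for 5 h. AP-1 reporter beta-lactamase was detected via CCF4 ratio, giving AC50 for positive and negative modulators.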

Assay [3] addresses Cytochrome P450 1A2 (Homo sapiens) (UniProt P05177). The experiment in a line: p450-cyp1a2 (AID 410; calls by dose curve; note: potency is the fitted concentration of half-maximal effect;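 for activity change, negative = inhibition: -100% = full effect of reference inhibitor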). Conditions: recombinant CYP1A2, luciferin-ME demethylation, luminescence; series mostly up to 11.4 µM. The procedure, abridged: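 Inhibition was calculated relative to 57 uM furafylline (full inhibition). The reaction used human CYP1A2 at 20nM with Luciferin-ME at its Km, 100uM, driven by an NADPH-regenerating system for 60 min at room temperature.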

Assay [4] in a line: NFAT Signaling Pathway (AID 444).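 Note: carbachol stimulus at about its EC50 of 1 µM final; % is set by controls: 0 for no effect and ±100 for the full control effect.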 As to conditions: Jurkat NFAT-bla M1, carbachol, beta-lactamase ratio, 5 h; at 7.69 µM (top of the series) unless noted. The procedure, abridged:
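Jurkat cells with NFAT-driven β-lactamase reporter and co-expressed M1 receptor, stimulated with carbachol (final 1 uM, ~EC50), compound titration, 5 h at 37 °C. CCF4 loaded 1 h at RT; 460/530 nm ratio gave %activity and AC50.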

The nature of assay [5]: Stat Signaling Pathway (AID 446).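 Note: ME-180 cervical cancer cells given 40 pM IL-6 alongside compound; SIE-controlled beta-lactamase reporter measured as 460/530 nm FRET emission ratio; % is set by controls: 0 for no effect and ±100 for the full control effect.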 Conditions: ME-180 SIE beta-lactamase reporter, IL-6 stimulated, 5 h; at 7.69 µM (top of the series) unless noted. An outline of the steps: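 ME-180 SIE-bla cells; overnight plating; cpd + IL-6 40 pM, 5 h, 37 C; LiveBLAzer 2.5 h RT; 460/530 nm emission ratio. Normalized to 300 pM IL-6 and 125 nM JAK inhibitor controls.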
The target of assay [6] is Glucocorticoid receptor (Homo sapiens) (UniProt P04150). The experiment in a line: GR-GFP Redistribution (AID 450;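 active = compounds whose dose series gives a full or clear partial fitted curve of increased nuclear translocation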; note: potency is the fitted concentration of half-maximal effect). As to conditions: U2OS GR-GFP nuclear translocation, laser cytometry, 2 h.
Sequence of Glucocorticoid receptor (Homo sapiens) (P04150 whole entry, looked up, the tested form may be a part): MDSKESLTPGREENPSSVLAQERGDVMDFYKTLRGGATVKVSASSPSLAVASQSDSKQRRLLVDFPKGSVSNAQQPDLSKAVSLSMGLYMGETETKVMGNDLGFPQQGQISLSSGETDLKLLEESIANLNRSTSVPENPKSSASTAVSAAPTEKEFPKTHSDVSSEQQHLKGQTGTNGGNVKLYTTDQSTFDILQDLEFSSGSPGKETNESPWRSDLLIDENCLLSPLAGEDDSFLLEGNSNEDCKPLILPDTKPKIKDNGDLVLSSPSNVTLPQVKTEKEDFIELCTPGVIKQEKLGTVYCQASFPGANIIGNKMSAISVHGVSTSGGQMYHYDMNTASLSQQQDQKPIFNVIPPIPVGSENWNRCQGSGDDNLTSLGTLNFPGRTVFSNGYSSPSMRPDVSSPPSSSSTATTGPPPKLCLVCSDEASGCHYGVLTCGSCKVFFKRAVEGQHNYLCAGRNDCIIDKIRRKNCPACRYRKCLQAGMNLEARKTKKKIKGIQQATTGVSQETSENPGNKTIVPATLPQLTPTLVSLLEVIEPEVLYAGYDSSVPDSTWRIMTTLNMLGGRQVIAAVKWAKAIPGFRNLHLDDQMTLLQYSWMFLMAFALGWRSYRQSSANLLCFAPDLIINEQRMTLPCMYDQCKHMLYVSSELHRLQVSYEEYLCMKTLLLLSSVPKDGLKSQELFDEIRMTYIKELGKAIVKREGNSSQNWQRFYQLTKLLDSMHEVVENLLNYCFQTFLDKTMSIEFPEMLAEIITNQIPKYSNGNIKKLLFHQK
Assay [7] has the same target. The experiment in a line: GR-EFC Redistribution (AID 451; calls by dose curve; note: potency is the fitted concentration of half-maximal effect). As to conditions: CHO-K1 GR-EFC translocation, beta-gal luminescence, 2 h. An outline of the steps: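 CHO-K1 cells expressing nuclear EA and GR-ED fragments of b-gal; compounds titrated up to 46 uM final, 2 h at 37 C. GR nuclear translocation read as complemented b-gal luminescence after 1 h RT detection.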

The target of assay [8] is Mitogen-activated protein kinase 10 (Mus musculus) (UniProt Q61831). The experiment in a line: JNK3 AlphaScreen Assay (AID 530).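 Note: kinase came from lysate of stimulated human HepG2 cells; signal reports phosphorylation of biotinylated GST-cJun 1-79 at Ser73 with 10 µM ATP; % is set by controls: 0 for no effect and ±100 for the full control effect.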 As to conditions: JNK3 lysate, c-Jun phosphorylation; series mostly up to 11.4 µM. The procedure, abridged:
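qHTS format: compounds tested as titrations against IL-1beta/TNF-alpha-activated HepG2 lysate JNK3 with biotin-GST-cJun substrate and 10 uM ATP at room temperature. Loss of anti-phospho-cJun AlphaScreen signal indicates inhibition.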

The target of assay [9] is 3',5'-cyclic-AMP phosphodiesterase 4B (Homo sapiens) (UniProt Q07343). The experiment in a line: qHTS Assay for Inhibitors of PDE-IV (AID 607; active = well fitted activation curve with a large enough effect in the main read-out, with a control signal flat, not every such curve was filed as active; note: % of control where 0% means no effect). Conditions: HEK293 ACTOne CNG channel cells, membrane potential fluorescence; series mostly up to 22.9 µM. An outline of the steps:
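ACTOne HEK293 cells carry a modified cAMP-gated CNG channel and express endogenous PDE4; plated 1000 cells/well, compounds up to 22.9 uM final. Membrane-potential dye fluorescence (ex 535/em 590) was read; parental cells received 10 uM forskolin + 100 uM RO 20-1724.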
Background: In qHTS, concentration-response curves come from the screen itself.

In assay [10] the target is Cytochrome P450 2C9 (Homo sapiens) (UniProt P11712). The experiment in a line: qHTS Assay for Inhibitors and Substrates of Cytochrome P450 2C9 (AID 883; active = well fitted curve in the direction sought with a large enough effect; an effect the other way counts as inactive or inconclusive; note: % is set by controls: 0 for no effect and ±100 for the full control effect; nearly all actives have a fitted effect of over 60% in size). Conditions: recombinant CYP2C9, luciferin-H luminescence, 60 min; series mostly up to 11.4 µM. The procedure, abridged:
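Signal: luciferase luminescence reporting luciferin produced by CYP2C9. Conditions: 10nM enzyme, Luciferin-H 100uM at KM, 25mM KPO4, 37C, 60 min NADPH-driven reaction. Reference: 57uM sulphaphenazole as 100% inhibition.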

Assay [11] deals with Cytochrome P450 2C19 (Homo sapiens) (UniProt P33261). The experiment in a line: qHTS Assay for Inhibitors and Substrates of Cytochrome P450 2C19 (AID 899; active = well fitted curve in the direction sought with a large enough effect; an effect the other way counts as inactive or inconclusive; note: nearly all actives have a fitted effect of over 60% in size; note: potency is the fitted concentration of half-maximal effect). Conditions: recombinant CYP2C19, luciferin-H EGE luminescence; series mostly up to 11.4 µM. An outline of the steps:
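Signal comes from luciferase acting on luciferin released by CYP2C19-mediated hydroxylation of Luciferin-H EGE, 10uM (KM). Assay mix: 5nM enzyme, 50mM KPO4; 60 min at 37C with NADPH regeneration. Data normalized against 57uM ketoconazole.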

The target in assay [12] is Cytochrome P450 3A4 (Homo sapiens) (UniProt P08684). The experiment in a line: qHTS Assay for Activators of Cytochrome P450 3A4 (AID 885; active = well fitted curve in the direction sought with a large enough effect; an effect the other way counts as inactive or inconclusive; note: nearly all actives have a fitted effect of over 65% in size). Conditions: recombinant CYP3A4, Luciferin-PPXE luminescence, 60 min; series mostly up to 11.4 µM. The procedure, abridged:
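20nM CYP3A4 + 25uM Luciferin-PPXE (=KM), 200mM KPO4; cpd 10 min RT; NADPH regen, 60 min RT; stop w/ detection buffer, 20 min; luminescence. Normalized to 57 uM ketoconazole.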

The target is the same in assay [13]. The experiment in a line: qHTS Assay for Inhibitors and Substrates of Cytochrome P450 3A4 (AID 884; active = well fitted curve in the direction sought with a large enough effect; an effect the other way counts as inactive or inconclusive; note: potency is the fitted concentration of half-maximal effect; nearly all actives have a fitted effect of over 50% in size). As to conditions: recombinant CYP3A4, Luciferin-PPXE luminescence; series mostly up to 57.1 µM. An outline of the steps:
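20 nM human CYP3A4 with 25 uM Luciferin-PPXE (at KM) in 200 mM KPO4, preincubated 10 min with compound; NADPH regeneration started a 60 min RT reaction. Luciferin detected by luminescence, normalized to 57 uM ketoconazole as full inhibition.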

For assay [14], the target named is Cytochrome P450 2D6 (Homo sapiens) (UniProt P10635). The experiment in a line: qHTS Assay for Inhibitors and Substrates of Cytochrome P450 2D6 (AID 891; active = well fitted curve in the direction sought with a large enough effect; an effect the other way counts as inactive or inconclusive; note: potency is the fitted concentration of half-maximal effect; nearly all actives have a fitted effect of over 60% in size). Conditions: recombinant CYP2D6, luciferin-ME EGE luminescence; series mostly up to 11.4 µM. An outline of the steps: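 Human CYP2D6 (5 nM) with 30 uM Luciferin-ME EGE (at Km) in 100 mM KPO4, compound preincubated 10 min, then NADPH regeneration system for 60 min at room temperature. Luciferin read by luminescence; normalized to 1.43 uM quinidine.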
Sequence of Cytochrome P450 2D6 (Homo sapiens) (P10635 whole entry, looked up): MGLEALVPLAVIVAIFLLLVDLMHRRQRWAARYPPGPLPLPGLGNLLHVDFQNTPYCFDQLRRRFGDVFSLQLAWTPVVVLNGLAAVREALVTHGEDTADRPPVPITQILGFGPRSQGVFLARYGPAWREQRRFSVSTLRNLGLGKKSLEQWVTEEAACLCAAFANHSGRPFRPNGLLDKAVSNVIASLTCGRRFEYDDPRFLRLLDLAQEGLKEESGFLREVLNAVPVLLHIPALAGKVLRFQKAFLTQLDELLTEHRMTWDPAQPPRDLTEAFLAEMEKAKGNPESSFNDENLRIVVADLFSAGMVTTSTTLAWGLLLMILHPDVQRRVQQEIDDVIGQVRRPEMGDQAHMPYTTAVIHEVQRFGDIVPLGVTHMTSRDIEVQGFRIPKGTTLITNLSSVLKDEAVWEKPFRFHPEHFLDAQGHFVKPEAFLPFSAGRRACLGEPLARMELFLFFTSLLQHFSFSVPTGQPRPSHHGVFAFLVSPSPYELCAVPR

A number with no mark means an inactive call. Results filed as inconclusive are left out. Activity calls are given as the source filed them. Unless noted, calls come from the whole dose curve; as a rule, active = well fitted curve in either direction with a large enough effect (not every such curve was filed as active); inconclusive = small, poorly fitted or top-dose-only effect, or another doubt; inactive = flat fitted curve, though single readings scatter. A value given as a limit tells only on which side of the number the result lay.

Sequence of Cytochrome P450 1A2 (Homo sapiens) (P05177 whole entry, looked up): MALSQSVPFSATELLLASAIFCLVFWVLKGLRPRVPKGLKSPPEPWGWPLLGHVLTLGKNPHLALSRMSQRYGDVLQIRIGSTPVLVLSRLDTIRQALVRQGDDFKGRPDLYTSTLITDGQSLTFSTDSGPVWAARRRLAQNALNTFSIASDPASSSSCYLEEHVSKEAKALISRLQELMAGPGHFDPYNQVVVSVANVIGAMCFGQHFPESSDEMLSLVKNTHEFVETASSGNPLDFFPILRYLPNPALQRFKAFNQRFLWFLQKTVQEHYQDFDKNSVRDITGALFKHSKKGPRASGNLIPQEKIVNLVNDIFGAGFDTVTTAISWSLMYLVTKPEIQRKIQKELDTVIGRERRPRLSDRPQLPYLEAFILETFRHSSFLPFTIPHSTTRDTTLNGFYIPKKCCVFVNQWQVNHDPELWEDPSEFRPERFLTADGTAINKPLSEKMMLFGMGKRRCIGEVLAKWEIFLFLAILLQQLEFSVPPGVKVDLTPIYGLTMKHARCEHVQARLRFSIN
Sequence of Lysosomal acid glucosylceramidase (Homo sapiens) (P04062 whole entry, looked up): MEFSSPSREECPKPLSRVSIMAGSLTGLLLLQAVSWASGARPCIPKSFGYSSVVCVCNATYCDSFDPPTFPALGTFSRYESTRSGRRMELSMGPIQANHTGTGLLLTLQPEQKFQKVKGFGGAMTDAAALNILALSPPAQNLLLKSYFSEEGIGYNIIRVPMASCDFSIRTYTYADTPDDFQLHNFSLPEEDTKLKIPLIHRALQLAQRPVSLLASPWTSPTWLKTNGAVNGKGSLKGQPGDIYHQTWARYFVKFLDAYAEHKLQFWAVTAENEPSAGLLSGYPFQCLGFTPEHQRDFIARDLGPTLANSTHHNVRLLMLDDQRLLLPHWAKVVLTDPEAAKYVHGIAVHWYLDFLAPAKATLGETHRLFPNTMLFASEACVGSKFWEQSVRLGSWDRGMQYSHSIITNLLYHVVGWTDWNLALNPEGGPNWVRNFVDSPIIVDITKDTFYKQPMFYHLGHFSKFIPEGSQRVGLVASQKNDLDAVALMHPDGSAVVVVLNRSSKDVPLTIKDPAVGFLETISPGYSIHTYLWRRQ
Sequence of Cytochrome P450 3A4 (Homo sapiens) (P08684 whole entry, looked up): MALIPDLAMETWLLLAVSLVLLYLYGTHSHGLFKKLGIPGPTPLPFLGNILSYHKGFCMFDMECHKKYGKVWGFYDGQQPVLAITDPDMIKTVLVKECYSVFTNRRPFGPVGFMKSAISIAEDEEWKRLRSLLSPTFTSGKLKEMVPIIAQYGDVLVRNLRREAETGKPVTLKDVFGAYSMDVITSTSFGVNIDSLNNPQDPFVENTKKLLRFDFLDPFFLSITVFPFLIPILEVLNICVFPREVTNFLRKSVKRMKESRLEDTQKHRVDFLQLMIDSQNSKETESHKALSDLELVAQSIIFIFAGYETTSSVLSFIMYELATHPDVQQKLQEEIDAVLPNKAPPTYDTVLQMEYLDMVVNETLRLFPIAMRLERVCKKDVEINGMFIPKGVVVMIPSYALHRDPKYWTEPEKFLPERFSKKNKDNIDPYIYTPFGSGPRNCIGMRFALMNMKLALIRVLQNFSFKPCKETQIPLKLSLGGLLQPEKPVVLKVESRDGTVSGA
Sequence of 3',5'-cyclic-AMP phosphodiesterase 4B (Homo sapiens) (Q07343 whole entry, looked up): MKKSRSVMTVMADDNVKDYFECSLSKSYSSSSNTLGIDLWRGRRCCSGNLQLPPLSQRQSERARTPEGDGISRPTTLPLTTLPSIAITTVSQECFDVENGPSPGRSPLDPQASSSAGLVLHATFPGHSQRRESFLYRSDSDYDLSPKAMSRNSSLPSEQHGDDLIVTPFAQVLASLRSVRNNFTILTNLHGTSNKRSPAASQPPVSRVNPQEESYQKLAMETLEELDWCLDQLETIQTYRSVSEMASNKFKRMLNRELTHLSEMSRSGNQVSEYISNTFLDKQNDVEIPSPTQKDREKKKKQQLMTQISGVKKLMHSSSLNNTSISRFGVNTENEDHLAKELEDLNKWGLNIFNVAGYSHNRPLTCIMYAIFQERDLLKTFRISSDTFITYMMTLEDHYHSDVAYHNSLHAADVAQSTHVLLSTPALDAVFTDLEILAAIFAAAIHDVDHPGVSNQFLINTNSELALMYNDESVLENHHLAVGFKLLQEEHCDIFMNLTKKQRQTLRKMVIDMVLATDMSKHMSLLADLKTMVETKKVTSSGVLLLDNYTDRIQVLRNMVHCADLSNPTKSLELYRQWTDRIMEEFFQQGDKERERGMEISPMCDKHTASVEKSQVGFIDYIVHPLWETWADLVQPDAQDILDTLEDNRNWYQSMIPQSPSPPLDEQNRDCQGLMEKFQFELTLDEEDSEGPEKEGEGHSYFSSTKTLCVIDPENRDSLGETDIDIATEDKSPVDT
Sequence of Cytochrome P450 2C19 (Homo sapiens) (P33261 whole entry, looked up): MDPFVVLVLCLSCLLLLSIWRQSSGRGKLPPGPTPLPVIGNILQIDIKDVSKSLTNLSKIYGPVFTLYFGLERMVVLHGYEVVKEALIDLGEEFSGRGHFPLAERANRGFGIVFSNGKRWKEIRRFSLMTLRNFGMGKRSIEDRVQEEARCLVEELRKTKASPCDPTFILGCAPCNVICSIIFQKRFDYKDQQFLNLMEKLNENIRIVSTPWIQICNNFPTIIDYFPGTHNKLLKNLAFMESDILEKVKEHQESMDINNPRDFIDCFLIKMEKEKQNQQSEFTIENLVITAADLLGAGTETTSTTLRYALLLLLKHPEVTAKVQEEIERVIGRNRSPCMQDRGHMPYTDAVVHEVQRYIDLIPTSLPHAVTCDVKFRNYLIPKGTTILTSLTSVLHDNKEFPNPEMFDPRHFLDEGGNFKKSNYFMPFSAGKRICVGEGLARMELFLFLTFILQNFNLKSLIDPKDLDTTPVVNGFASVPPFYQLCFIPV
Sequence of Cytochrome P450 2C9 (Homo sapiens) (P11712 whole entry, looked up): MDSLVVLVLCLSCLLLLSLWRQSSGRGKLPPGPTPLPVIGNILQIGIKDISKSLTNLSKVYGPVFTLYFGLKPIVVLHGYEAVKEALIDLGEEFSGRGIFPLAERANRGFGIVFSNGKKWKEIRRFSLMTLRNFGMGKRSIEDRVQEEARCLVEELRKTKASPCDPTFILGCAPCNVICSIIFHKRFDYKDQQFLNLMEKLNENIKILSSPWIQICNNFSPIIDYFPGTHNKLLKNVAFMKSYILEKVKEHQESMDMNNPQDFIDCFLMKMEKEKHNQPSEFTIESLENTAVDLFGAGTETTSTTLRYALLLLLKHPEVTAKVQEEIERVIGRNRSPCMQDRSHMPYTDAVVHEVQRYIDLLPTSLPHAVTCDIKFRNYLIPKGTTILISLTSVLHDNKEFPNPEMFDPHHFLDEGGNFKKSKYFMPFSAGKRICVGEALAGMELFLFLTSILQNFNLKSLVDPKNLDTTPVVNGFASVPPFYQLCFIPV

Regarding `CC(C)[C@@H]1OC(=O)C=CC=CC=CC=CC=CC[C@@H](O)[C@H](C)[C@@H](O)C[C@H](O)C[C@H](O)C[C@H](O)C[C@H](O)C[C@H](O)C[C@H](O)C=C[C@@H]1C`, the Potency in assay [1] is above 11.4 µM; in assay [6], above 46 µM; in assay [7] it was above 9.22 µM. The figures for the activity change, negative = inhibition in [2], in [3] and in assay [4] were 1.06%, -2.1% [at 2.29 µM] and 9.95%, respectively. Moreover, the activity, negative = inhibition in assay [5] was 8%. For the same compound, the Potency entry in assay [8], in assay [9], in assay [10] and in assay [11] was “inactive” each time.
`CC[C@H]1CC[C@H]2[C@@H]3CC=C4C[C@H](OC(C)=O)[C@@H](N)C[C@@]4(C)[C@H]3CC[C@@]12C`: the Potency in assay [1] was above 11.4 µM; in assay [6] it was above 46 µM; in assay [7] it was above 9.22 µM. The activity change, negative = inhibition in assay [2] is 8.35%; in [4], 8.17%. Also, the Potency result in [3], in [8], in [9] and in assay [12] was “inactive” each time. Further, the activity, negative = inhibition in assay [5] was -1.58%.
`CC1=NN(C(=O)c2ccncc2)C(=O)[C@@H]1N=Nc1ccc2ccccc2c1`: the Potency is above 11.4 µM in assay [1], 0.158 µM (active) in assay [3], above 46 µM in assay [6] and above 9.22 µM in assay [7]. Further, the values for the activity change, negative = inhibition in assay [2] and in assay [4] were -15.6% and 11.9%, respectively. The activity, negative = inhibition in assay [5] was -4.73%. The Potency entry in [8], in assay [9] and in assay [12] was “inactive” throughout.
As to `O=S(=O)(c1cnccc1N1CCN(CCO)CC1)N1CCCC1`, the Potency in assay [1] was above 11.4 µM; in assay [6], above 46 µM; in assay [7], above 9.22 µM; in [13], 3.98 µM (active). The results for the activity change, negative = inhibition in assay [2], in assay [3] and in assay [4] were 7.47%, -8.3% [at 2.29 µM] and 4.17%, respectively. Moreover, the activity, negative = inhibition in assay [5] was 8.84%. Further, the Potency entry in assay [8], in assay [9] and in assay [12] was “inactive” throughout.
On to `O=C(CC(=O)c1ccncc1)c1ccccc1`, for which the Potency was above 11.4 µM in assay [1]; 0.1 µM (active) in [3]; above 46 µM in assay [6]; above 9.22 µM in assay [7]; 3.16 µM (active) in assay [13]; 0.398 µM (active) in assay [11]. Besides, the values for the activity change, negative = inhibition in assay [2] and in assay [4] were 4.49% and 13.8%, respectively. For the same compound, in [5], the activity, negative = inhibition was 4.76%. Moreover, the Potency result in assay [8], in assay [9] and in assay [12] was “inactive” in each case.
For `C/C(=N/Nc1ccc2ccccc2n1)c1ccccc1O`, the Potency in assay [1] was above 11.4 µM; in assay [3] it was 1.58 µM (active); in assay [6], above 46 µM; in [7], above 9.22 µM; in [13] it was 3.16 µM (active); in [14] it was 0.794 µM (active). Also, the figures for the activity change, negative = inhibition in assay [2] and in [4] were 5.21% and 2.32%, respectively. The activity, negative = inhibition in assay [5] was 7.92%. Besides, the Potency result in assay [8], in [9] and in assay [12] was “inactive” each time.
